Measurements from ChEMBL document CHEMBL1961873, “Compounds: GSK PKIS; Assays: Nanosyn kinase panel” (2012).

Experiments:
[1] = test system: Epidermal growth factor receptor (Homo sapiens), P00533 [T790M]; details: at 1 µM
[2] = test system: Epidermal growth factor receptor (Homo sapiens), P00533 [L858R,T790M]; details: at 0.1 µM
[3] = test system: Epidermal growth factor receptor (Homo sapiens), P00533 [L858R,T790M]; details: at 1 µM
[4] = target: Ephrin type-A receptor 2 (Homo sapiens) (UniProt P29317); details: at 0.1 µM
[5] = target: Ephrin type-A receptor 2 (Homo sapiens) (UniProt P29317); details: at 1 µM
[6] = target: T1, Ephrin type-A receptor 3 (Homo sapiens) (UniProt P29320); details: at 0.1 µM
T1 sequence (whole entry): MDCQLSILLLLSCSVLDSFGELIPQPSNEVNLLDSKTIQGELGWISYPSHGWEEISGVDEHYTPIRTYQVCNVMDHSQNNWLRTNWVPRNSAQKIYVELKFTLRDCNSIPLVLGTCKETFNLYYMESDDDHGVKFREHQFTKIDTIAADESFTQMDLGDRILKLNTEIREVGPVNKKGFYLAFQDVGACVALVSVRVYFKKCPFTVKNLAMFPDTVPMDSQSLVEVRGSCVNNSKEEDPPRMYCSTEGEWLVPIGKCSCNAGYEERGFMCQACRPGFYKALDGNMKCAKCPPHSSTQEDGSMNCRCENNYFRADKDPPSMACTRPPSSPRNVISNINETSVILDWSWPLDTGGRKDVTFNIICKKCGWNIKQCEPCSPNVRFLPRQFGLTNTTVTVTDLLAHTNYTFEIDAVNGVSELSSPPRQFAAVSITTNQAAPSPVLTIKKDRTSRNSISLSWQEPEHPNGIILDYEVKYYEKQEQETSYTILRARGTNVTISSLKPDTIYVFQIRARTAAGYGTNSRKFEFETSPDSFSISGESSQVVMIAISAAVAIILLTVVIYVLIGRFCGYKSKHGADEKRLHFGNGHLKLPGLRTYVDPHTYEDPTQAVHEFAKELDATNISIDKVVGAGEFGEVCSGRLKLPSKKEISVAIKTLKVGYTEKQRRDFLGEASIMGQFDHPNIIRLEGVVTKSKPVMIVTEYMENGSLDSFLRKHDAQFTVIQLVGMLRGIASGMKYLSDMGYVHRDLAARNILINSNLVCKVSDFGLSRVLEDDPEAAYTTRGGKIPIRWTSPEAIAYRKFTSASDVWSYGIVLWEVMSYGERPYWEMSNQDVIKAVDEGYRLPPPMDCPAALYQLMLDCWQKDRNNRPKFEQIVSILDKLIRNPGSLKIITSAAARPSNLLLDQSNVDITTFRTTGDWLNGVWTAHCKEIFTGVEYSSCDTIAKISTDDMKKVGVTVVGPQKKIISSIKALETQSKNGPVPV

[7] = target: T1, Ephrin type-A receptor 3 (Homo sapiens); details: at 1 µM
[8] = target: Ephrin type-A receptor 4 (Homo sapiens) (UniProt P54764); details: at 0.1 µM
[9] = target: Ephrin type-A receptor 4 (Homo sapiens) (UniProt P54764); details: at 1 µM
[10] = target: T2, Ephrin type-B receptor 2 (Homo sapiens) (UniProt P29323); details: at 0.1 µM
T2 sequence (whole entry): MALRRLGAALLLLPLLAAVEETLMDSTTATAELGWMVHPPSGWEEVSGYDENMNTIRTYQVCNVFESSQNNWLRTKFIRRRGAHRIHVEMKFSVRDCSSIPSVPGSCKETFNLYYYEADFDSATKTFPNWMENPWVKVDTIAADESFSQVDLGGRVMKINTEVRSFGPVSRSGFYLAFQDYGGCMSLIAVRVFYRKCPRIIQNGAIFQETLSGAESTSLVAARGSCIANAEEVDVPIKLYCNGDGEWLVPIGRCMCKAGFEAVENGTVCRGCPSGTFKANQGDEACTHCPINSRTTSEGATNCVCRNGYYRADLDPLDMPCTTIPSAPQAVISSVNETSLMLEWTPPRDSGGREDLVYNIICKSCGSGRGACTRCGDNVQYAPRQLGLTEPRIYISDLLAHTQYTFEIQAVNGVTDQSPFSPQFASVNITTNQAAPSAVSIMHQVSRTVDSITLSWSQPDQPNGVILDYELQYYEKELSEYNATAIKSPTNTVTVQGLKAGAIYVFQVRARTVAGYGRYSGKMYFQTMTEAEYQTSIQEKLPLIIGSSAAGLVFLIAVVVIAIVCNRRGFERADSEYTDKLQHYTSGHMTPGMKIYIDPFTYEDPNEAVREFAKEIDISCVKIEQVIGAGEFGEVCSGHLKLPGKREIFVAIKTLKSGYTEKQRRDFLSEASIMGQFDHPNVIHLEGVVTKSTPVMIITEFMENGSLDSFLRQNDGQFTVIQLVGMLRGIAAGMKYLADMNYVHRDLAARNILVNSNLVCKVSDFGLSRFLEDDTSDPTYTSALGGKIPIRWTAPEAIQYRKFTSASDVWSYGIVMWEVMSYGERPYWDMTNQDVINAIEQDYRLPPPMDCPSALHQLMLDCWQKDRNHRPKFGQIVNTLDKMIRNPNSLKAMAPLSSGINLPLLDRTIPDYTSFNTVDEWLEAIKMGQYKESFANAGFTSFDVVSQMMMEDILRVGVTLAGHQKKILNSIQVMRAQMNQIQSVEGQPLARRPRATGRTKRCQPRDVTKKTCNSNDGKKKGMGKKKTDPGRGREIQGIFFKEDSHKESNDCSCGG

[11] = target: T2, Ephrin type-B receptor 2 (Homo sapiens); details: at 1 µM
[12] = target: T3, Ephrin type-B receptor 3 (Homo sapiens) (UniProt P54753); details: at 0.1 µM
T3 sequence (whole entry): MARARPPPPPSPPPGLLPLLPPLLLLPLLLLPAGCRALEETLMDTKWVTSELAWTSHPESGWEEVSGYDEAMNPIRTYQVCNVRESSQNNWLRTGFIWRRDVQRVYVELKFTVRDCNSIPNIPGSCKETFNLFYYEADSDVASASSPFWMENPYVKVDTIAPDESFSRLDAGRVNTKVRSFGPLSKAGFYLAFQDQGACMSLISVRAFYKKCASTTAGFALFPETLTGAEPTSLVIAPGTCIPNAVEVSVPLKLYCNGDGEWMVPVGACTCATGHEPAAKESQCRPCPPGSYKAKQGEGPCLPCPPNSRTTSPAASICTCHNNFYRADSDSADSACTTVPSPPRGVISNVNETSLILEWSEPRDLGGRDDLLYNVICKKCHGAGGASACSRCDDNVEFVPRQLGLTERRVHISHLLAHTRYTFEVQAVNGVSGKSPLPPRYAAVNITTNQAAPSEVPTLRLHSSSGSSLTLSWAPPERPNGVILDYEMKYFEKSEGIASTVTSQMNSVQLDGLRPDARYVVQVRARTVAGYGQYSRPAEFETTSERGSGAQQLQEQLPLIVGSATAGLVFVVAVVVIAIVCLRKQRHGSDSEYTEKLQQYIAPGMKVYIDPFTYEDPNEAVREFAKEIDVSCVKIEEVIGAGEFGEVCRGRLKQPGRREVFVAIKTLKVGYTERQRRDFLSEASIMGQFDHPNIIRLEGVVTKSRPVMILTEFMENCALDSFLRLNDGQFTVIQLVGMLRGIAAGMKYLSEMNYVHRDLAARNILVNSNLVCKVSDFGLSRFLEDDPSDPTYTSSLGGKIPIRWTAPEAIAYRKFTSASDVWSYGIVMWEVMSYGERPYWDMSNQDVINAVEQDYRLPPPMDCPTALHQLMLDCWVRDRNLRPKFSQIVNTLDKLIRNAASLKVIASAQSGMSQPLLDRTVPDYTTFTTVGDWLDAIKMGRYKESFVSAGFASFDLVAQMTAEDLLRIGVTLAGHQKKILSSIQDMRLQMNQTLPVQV

[13] = target: T3, Ephrin type-B receptor 3 (Homo sapiens); details: at 1 µM
[14] = target: T4, Ephrin type-B receptor 4 (Homo sapiens) (UniProt P54760); details: at 0.1 µM
T4 sequence (whole entry): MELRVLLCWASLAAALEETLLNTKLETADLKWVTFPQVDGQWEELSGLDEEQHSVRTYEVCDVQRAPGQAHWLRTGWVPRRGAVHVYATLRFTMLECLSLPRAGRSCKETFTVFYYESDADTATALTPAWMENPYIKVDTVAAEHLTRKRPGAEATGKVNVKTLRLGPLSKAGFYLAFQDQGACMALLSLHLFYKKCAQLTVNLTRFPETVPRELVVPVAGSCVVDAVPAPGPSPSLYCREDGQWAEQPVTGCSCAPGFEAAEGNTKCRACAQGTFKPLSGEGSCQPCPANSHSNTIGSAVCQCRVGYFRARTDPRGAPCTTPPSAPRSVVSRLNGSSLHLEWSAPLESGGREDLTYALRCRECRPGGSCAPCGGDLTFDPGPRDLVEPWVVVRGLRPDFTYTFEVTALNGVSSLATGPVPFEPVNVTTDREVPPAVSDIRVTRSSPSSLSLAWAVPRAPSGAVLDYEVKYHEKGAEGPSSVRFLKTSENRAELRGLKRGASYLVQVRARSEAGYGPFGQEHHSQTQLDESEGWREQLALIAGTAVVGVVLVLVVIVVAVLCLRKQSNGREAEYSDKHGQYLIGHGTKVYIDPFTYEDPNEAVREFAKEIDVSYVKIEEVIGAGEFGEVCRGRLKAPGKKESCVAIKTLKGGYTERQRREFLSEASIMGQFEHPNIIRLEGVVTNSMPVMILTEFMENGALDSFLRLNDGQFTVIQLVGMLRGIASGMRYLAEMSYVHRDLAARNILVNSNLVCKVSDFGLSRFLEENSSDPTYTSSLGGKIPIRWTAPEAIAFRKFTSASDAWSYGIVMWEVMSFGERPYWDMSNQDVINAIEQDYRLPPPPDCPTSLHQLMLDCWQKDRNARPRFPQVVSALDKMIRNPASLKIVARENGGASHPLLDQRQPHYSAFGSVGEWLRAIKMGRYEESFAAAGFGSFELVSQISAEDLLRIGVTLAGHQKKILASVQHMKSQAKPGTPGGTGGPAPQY

[15] = target: T4, Ephrin type-B receptor 4 (Homo sapiens); details: at 1 µM
[16] = target: Receptor tyrosine-protein kinase erbB-2 (Homo sapiens) (UniProt P04626); details: at 0.1 µM
[17] = target: Receptor tyrosine-protein kinase erbB-2 (Homo sapiens) (UniProt P04626); details: at 1 µM
[18] = target: Receptor tyrosine-protein kinase erbB-4 (Homo sapiens) (UniProt Q15303); details: at 0.1 µM
[19] = target: Receptor tyrosine-protein kinase erbB-4 (Homo sapiens) (UniProt Q15303); details: at 1 µM
[20] = target: Tyrosine-protein kinase Fer (Homo sapiens) (UniProt P16591); details: at 0.1 µM;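 also: reported figures are averaged percent inhibition of FER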
Sequence of Tyrosine-protein kinase Fer (Homo sapiens) (P16591 whole entry, looked up): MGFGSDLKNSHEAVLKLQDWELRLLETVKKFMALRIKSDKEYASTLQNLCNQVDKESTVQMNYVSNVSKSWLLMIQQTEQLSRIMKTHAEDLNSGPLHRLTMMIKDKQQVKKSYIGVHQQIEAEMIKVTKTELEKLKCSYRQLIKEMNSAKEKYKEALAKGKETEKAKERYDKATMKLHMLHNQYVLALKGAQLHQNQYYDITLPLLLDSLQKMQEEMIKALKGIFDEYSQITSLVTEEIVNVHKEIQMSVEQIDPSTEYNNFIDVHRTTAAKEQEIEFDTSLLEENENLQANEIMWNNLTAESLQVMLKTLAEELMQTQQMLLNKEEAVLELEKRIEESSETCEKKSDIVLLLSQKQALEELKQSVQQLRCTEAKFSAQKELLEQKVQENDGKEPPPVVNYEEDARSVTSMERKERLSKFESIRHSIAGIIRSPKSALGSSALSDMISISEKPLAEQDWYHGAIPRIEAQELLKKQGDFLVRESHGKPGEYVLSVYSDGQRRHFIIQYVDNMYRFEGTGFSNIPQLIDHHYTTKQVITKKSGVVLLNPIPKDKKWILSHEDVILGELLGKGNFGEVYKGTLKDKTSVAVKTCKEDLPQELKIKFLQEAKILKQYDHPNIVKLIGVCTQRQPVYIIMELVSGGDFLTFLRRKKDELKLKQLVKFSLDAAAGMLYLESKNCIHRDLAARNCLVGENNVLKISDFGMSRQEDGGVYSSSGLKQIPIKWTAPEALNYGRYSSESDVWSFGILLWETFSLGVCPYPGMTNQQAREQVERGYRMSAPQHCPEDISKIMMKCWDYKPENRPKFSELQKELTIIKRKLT

Sequence of Ephrin type-A receptor 2 (Homo sapiens) (P29317 whole entry): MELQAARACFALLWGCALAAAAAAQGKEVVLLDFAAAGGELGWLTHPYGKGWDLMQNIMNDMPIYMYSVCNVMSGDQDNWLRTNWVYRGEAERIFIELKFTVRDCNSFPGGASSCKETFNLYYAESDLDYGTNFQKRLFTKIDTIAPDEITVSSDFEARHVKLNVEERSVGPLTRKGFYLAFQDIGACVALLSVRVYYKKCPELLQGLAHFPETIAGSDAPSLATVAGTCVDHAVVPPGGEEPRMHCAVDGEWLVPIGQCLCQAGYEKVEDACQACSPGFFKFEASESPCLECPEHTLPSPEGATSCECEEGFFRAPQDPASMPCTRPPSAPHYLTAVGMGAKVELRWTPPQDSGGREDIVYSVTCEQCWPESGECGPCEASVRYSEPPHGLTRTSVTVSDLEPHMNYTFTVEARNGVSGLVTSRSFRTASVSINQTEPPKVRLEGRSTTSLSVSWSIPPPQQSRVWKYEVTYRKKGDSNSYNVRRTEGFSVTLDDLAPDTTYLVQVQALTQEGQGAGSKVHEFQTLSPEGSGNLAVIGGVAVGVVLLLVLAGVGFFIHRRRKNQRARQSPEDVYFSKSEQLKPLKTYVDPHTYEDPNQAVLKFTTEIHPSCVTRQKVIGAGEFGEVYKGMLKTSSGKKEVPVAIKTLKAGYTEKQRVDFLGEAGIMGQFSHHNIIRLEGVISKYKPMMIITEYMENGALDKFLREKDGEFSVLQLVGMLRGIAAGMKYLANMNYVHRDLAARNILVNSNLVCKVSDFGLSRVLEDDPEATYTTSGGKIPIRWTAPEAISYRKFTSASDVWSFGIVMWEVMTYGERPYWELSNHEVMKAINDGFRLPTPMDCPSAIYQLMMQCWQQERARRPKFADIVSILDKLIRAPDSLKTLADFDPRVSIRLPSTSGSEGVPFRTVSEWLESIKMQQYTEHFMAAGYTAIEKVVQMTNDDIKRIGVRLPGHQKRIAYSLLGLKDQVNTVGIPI
Sequence of Ephrin type-A receptor 4 (Homo sapiens) (P54764 whole entry): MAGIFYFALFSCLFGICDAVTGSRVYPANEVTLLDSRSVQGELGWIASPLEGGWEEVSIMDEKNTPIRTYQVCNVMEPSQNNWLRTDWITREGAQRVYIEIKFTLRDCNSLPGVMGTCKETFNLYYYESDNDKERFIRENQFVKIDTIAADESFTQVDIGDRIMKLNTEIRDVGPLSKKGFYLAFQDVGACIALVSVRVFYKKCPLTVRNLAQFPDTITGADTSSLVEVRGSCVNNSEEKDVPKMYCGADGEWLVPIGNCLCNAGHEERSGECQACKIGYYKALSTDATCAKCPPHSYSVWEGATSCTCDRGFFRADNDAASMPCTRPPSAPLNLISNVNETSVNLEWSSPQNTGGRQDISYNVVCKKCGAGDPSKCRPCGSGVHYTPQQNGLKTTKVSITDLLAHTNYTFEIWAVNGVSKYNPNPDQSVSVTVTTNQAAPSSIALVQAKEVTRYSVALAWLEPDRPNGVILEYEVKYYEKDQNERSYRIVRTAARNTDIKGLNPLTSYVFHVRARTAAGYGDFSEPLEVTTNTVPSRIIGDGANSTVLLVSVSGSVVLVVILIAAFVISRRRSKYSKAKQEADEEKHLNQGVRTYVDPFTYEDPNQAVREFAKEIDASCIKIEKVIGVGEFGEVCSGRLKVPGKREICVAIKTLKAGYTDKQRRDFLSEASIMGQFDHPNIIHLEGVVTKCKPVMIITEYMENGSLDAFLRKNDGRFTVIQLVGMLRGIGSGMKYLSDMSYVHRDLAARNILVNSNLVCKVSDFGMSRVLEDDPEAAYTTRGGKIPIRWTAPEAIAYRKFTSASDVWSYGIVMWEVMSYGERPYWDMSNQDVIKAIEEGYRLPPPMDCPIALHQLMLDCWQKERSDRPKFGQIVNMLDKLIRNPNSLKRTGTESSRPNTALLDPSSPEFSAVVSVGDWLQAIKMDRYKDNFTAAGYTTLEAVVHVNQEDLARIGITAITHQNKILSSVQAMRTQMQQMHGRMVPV
Sequence of Receptor tyrosine-protein kinase erbB-2 (Homo sapiens) (P04626 whole entry): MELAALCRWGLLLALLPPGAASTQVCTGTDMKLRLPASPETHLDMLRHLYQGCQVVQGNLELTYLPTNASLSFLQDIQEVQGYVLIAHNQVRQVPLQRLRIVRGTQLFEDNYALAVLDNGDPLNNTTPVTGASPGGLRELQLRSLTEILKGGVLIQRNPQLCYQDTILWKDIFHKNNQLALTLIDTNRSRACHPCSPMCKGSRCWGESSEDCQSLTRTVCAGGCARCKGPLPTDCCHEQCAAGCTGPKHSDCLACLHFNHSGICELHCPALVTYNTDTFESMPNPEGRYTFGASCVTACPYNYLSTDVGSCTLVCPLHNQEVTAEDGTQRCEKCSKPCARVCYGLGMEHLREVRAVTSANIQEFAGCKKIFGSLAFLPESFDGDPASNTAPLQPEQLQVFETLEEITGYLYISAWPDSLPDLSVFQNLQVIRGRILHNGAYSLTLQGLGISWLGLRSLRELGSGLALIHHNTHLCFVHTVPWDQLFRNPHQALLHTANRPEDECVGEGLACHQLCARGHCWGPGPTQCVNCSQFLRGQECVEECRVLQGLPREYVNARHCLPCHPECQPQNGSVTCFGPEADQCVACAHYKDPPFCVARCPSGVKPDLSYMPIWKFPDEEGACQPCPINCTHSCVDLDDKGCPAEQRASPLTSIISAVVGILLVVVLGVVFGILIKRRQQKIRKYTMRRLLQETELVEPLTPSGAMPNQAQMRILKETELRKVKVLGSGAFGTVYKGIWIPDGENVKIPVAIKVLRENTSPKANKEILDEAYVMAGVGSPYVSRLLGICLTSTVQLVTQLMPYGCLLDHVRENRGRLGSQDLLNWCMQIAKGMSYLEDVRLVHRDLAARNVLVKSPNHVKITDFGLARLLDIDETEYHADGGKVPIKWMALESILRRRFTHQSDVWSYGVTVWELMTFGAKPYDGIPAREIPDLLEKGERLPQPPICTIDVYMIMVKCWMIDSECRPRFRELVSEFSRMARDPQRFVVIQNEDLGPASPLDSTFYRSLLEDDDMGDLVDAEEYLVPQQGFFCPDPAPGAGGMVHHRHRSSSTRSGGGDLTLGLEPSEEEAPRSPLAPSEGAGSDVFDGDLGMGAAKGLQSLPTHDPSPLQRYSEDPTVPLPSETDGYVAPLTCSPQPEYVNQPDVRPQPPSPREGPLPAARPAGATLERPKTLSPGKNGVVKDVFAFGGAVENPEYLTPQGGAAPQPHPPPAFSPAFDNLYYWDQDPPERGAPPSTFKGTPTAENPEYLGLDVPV

Structure (SMILES) | inhibition [1] [%] | inhibition [2] [%] | inhibition [3] [%] | inhibition [4] [%] | inhibition [5] [%] | inhibition [6] [%] | inhibition [7] [%] | inhibition [8] [%] | inhibition [9] [%] | inhibition [10] [%] | inhibition [11] [%] | inhibition [12] [%] | inhibition [13] [%] | inhibition [14] [%] | inhibition [15] [%] | inhibition [16] [%] | inhibition [17] [%] | inhibition [18] [%] | inhibition [19] [%] | inhibition [20] [%]
CN(C)c1cc2c(Nc3ccc4nc(Cc5ccccc5)[nH]c4c3)ncnc2cn1 | 6.78 | 3.54 | 7 | 2.13 | 2.37 | 7.81 | 5.67 | 11.6 | 15.2 | 9.32 | 15.3 | 4.07 | 4.22 | 4.92 | 3.25 | 20 | 67.7 | 101 | 99.7 | 5.55
CCn1c(-c2nonc2N)nc2c(N3CCCC3)nccc21 | -1.06 | 0.11 | 0.62 | -5.01 | -4.35 | -5.79 | -2.29 | -6.53 | -8.11 | -2.18 | -2.7 | -2.28 | -3.63 | -1.4 | -1.17 | -5.46 | -0.23 | -3.28 | -2.19 | 2.26
NS(=O)(=O)c1ccc(N/N=C2\C(=O)Nc3ccc(C(=O)NCCc4c[nH]cn4)cc32)cc1 | 1.79 | 3.11 | 5.71 | 1.93 | 1.88 | 7.18 | 8.06 | 10.7 | 16.3 | 11.4 | 16.2 | 3.04 | 0.13 | 4.11 | 6.29 | 1.36 | 1.09 | 6.82 | 7.51 | 
c1cnn2ncc(-c3ccnc(Nc4ccc5c(c4)OCCO5)n3)c2c1 | 2.42 | 2.19 | 7.05 | 2.91 | 5.71 | 7.54 | 5.48 | 12 | 28.2 | 12.1 | 29.4 | 3.36 | 6.8 | 3.69 | 12.5 | 1.94 | 2.67 | 8.29 | 12.4 | 10.7
